This is a sample that favours compounds with a hit; in the whole collection about 19% have one here.
SW480 rereplic: inducers of DNA re-replication in SW480 colon cancer cells; Potency, µM (titrated, usually from 46.1 µM), inactives show top-dose re-replication activation, actives largely listed as activators; SW480 DNA re-replication, Hoechst DNA content imaging, 48 h; actives 1.8% (n = 340,000); further: potency means the concentration at half of the fitted maximal effect; % of control where 0% means no effect; nearly all actives have a fitted effect of over 55% in size
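Cells (250 per well) received 23 nL compound or DMSO by pin tool and were kept 48 hr at 37 C, 5% CO2. Nuclei were then stained with Hoechst for 40 min and scanned for DNA content.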
TDP1 cell noCPT: qHTS for Inhibitors of human tyrosyl-DNA phosphodiesterase 1 (TDP1): qHTS in cells in absence of CPT; DT40 Tdp1-/- hTDP1 cells, no CPT, ATP luminescence, 48 h; Potency, µM (doses to about 46.2 µM), inactives show at the highest dose activity change, negative = growth inhibition, usual class: inhibitors; actives 15% (n = 420,000); AID 686978, 2013; further: potency means the concentration at half of the fitted maximal effect; on the % scale 0 is the no-effect control and ±100 the full control effect; nearly all actives have a fitted effect of over 55% in size
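Camptothecin absent (DMSO only). Human TDP1-complemented DT40 knockout cells, 400 cells/well, 37 °C for minimum 48 hr; ATP measured via CellTiter-Glo, 30 min dark incubation, luminescence.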
IL-1B inflam inh: blocks inflammasome-driven IL-1 beta release; THP-1 LPS/ATP IL-1B secretion, AlphaLISA, 16 h; active compounds read low; activity change, % at 57.5 µM; actives 4.7% (n = 360,000); AID 743279; in the data active means activity change below about -50%; inconclusive means mostly about -30% to -49%; further: on the % scale 0 is the no-effect control and ±100 the full control effect
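Secreted IL-1B measured by AlphaLISA bead assay after 16 h compound exposure of THP-1 cells; compounds (final up to 57.5 uM) added 1 h before LPS (250 ng/mL) and ATP (1.25 mM) stimulation; lower signal means less secretion.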
Chronic BCR inh: inhibitors of chronic active B-cell receptor signaling; ABC-DLBCL IkBa-CBG/CBR reporter, luminescence ratio, 4 h; Potency, µM (titrated, usually from 46.1 µM), for inactives: top-dose activity change, negative = inhibition, usual class: inhibitors; actives 0.05% (n = 340,000); active means well fitted inhibition curve with a large enough effect in the signal ratio, with a control signal flat, not every such curve was filed as active; inconclusive means small, poorly fitted or top-dose-only effect, or effect the other way, or a change in a side signal; the % refers to the signal ratio;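 further: potency means the concentration at half of the fitted maximal effect; plate controls were basal doxycycline-induced cells for no effect and cells given 10 µM MG132 for full effect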
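Cell line TMD8 (human ABC DLBCL), stably expressing tet-inducible CBG68-IkBa fusion and CBR; IMDM/0.5% FBS; cpd up to 46 uM; dox induction, 4 h, 37C/5% CO2; dual luminescence; green/red ratio; MG132 control.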
MCF10A rerep: induces DNA re-replication in MCF 10a normal breast cells. MCF 10A DNA re-replication, Hoechst nuclear intensity, 48 h. Potency, µM (doses to about 46.1 µM), for inactives: top-dose activity, positive = re-replication, usual class: activators. actives 2.9% (n = 350,000). AID 624296; further: potency means the concentration at half of the fitted maximal effect; % of control where 0% means no effect; nearly all actives have a fitted effect of over 50% in size
DT40 TDP1 CPT: growth inhibition of DT40 Tdp1-/-;hTDP1 cells with camptothecin (screen for TDP1 inhibitors); AID 686979; Potency, µM (series often up to 46.2 µM), for inactives: at the highest dose activity change, negative = growth inhibition, usual class: inhibitors; chicken DT40 Tdp1-/-;hTDP1 cells + 20 nM CPT, ATP luminescence, 48 h; actives 12% (n = 420,000); further: potency means the concentration at half of the fitted maximal effect; on the % scale 0 is the no-effect control and ±100 the full control effect; nearly all actives have a fitted effect of over 55% in size
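Cell growth measured by CellTiter-Glo luminescence after a minimum 48 h, 37 C compound exposure with 20 nM CPT in Tdp1-knockout DT40 cells stably expressing hTDP1, seeded 400/well; qHTS titration format.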
* hit, by the source's call; ? = inconclusive; · = not tested or not shown; [ ] = remark or other dose. Unless noted, the call rests on the fitted dose curve; in most records, active means well fitted curve in the direction sought with a large enough effect; inconclusive means small, poorly fitted or top-dose-only effect, or another doubt; inactive means no such curve, though single readings can be large; an effect the other way counts as inactive or inconclusive.

SMILES | SW480 rereplic | TDP1 cell noCPT | IL-1B inflam inh | Chronic BCR inh | MCF10A rerep | DT40 TDP1 CPT
O=C(CSc1ccsc1[N+](=O)[O-])Nc1cc(F)ccc1F | 5% | ? | -26 | ? | -5% | -4%
Cc1ccc(NC(=O)C(c2ccccc2)N2CCN(C(=O)c3ccco3)CC2)cc1Cl (centres undefined) | 10% | -21% | -1 | ? | 0% | -22%
CCCCCCCN(c1ccccc1)[C@@H]1C[C@H]2CCCC(=O)N3CC[C@@H](C1)[C@@H]23 | 6% | 10µM* | -108* | · | ? | 12µM*
CC1=C(C(=O)OCCCBr)C(c2ccc3c(c2)OCO3)NC(=O)N1 (centres undefined) | 3% | 23µM* | -1 | -7% | 4% | 26µM*
C[C@@H](NC(=O)c1cc2c([nH]c3ccccc32)c(-c2ccccc2)n1)C(=O)O | 4% | -16% | 6 | -2% | -10% | 5%
CCOC(=O)C1(Cc2ccccc2)CCN(Cc2ccc(C)s2)CC1 | 0% | 23µM* | -26 | 0% | ? | ?
C[C@H]1CN([C@@H](C)CO)C(=O)Cc2cc(NC(=O)Cn3cnnn3)ccc2O[C@H]1CN(C)Cc1ccncc1 | -25% | -11% | 73 | 2% | -4% | 4%
Cc1cccc2nc(CSc3nc4ccccc4[nH]3)cn12 | -4% | -15% | -66* | -16% | -4% | 19%
CC(=O)c1cccc(Nc2nc(-c3cccc([N+](=O)[O-])c3)cs2)c1 | -4% | ? | -1 | 2% | ? | ?
CC(C)(C)[C@@H]1COC(=O)[C@H](Cc2ccc(F)cc2)C/C=C\C[C@H](CC(=O)N(CCO)Cc2ccccc2)C(=O)N1 | 12% | 21µM* | -16 | -2% | 1% | 13µM*
COc1ccccc1C(=O)NCCC(=O)NCC(c1ccc(F)cc1)N1CCOCC1 (centres undefined) | -5% | -5% | 10 | ? | -1% | 9%
c1ccc2c(-c3[nH]ncc3CNCCCn3ncc4ccccc43)cccc2c1 | ? | 12µM* | ? | ? | ? | 18µM*
O=C(CCCCC(=O)NN=Cc1ccc2c(c1)CCC2)NN=Cc1ccc2c(c1)CCC2 | · | ? | -13 | · | · | ?
COc1ccc(CC(=O)N/N=C(\C)c2cccnc2)cc1 | 7% | 22% | 3 | -5% | 6% | -9%
O=C(c1ccc2oc(CCc3ccccc3)nc2c1)N1CC[C@H](O)C1 | 0% | 3% | 2 | 2% | -4% | -2%
CN1CCN(c2ccccc2NC(=O)c2sc3ccccc3c2Cl)CC1 | ? | 21µM* | ? | 1% | ? | ?
O=C(C[n+]1cccc(CNC(=O)c2ccc(OC(F)F)cc2)c1)Nc1cccc(C(F)(F)F)c1 | 1% | ? | -71* | 10% | -9% | -21%
Cc1cc2nc(/C(C#N)=C/c3ccncc3)[nH]c2cc1C | 13µM* | 16µM* | -16 | -1% | 23µM* | 18µM*
CCOC(=O)C1CCCN(C(=O)c2ccccc2SCCOC)C1 (centres undefined) | ? | -4% | 5 | 0% | 21µM* | -10%
Cc1cccc(OCC(O)Cn2c(=N)n(CCN3CCCCC3)c3ccccc32)c1 (centres undefined) | ? | 13µM* | -51* | ? | ? | 12µM*
COc1ccc(NC(=O)c2cc3c(=O)n(Cc4ccco4)ccc3nc2C)cc1 | · | ? | · | · | · | -7%
COc1ccccc1-c1nc(SCC(=O)N2CCOCC2)n[nH]1 | -3% | 1% | 37 | ? | -3% | 2%
Cc1cccc(C2=NN(c3ccccc3)[C@@H](C(=O)N3CCOC3=O)[C@@H]2c2ccccc2)c1 | 16µM* | ? | 21 | -1% | ? | 3%

Compound activity: PubChem, National Center for Advancing Translational Sciences (NCATS)
